High-throughput results (PubChem)
BAZ2B inh – blocks human BAZ2B | Q9UIF8 | AlphaScreen BAZ2B-H3K14Ac peptide displacement | Potency, µM (doses to about 114 µM), actives largely listed as inhibitors | actives 4.4% (n = 360,000); also: nearly all actives have a fitted effect of over 60% in size
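Protein-peptide AlphaScreen: BAZ2B 50 nM, b-H3K14Ac 50 nM, 1x PBS pH 7.4 + 0.01% Tween-20. Preincubation 30 min RT; cpd 30 min RT (top 110 uM); beads 20 min RT, light-protected.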
L3MBTL1 inh – inhibitors of human L3MBTL1; Q9Y468; AlphaScreen L3MBTL1–H3K9me1 peptide binding; Potency, µM (series often up to 57.1 µM), actives largely listed as inhibitors; actives 0.66% (n = 230,000); AID 485360; also: nearly all actives have a fitted effect of over 60% in size
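AlphaScreen assay: L3MBTL1 (50 nM final) was preincubated 30 min at room temperature with biotinylated H3(1-15)K9me1 peptide (75 nM final), then 30 min with library compounds; streptavidin donor and nickel chelate acceptor beads (10 ug/mL final) added, 30 min dark.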
HP1b binding inh – HP1-beta chromodomain-methylated histone interaction inhibition; AlphaScreen HP1-beta / biotin-H3K9me3 peptide binding; Potency, µM (highest dose often 114 µM), hits mostly inhibitors; actives 0.56% (n = 390,000); also: nearly all actives have a fitted effect of over 70% in size
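HP1-beta protein (50 nM final) preincubated 30 min at room temperature with biotinylated H3(1-18)K9me3 peptide (50 nM) in PBS pH 7.4, 0.01% Tween-20, then compound added for 30 min. AlphaScreen streptavidin donor/nickel chelate acceptor beads (10 ug/mL final), 30 min dark, luminescence read.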
G9a block – inhibitors of human histone lysine methyltransferase G9a; G9a H3K9 monomethylation, AlphaScreen, 2 h; Potency, µM (highest dose often 102 µM), usual class: inhibitors; actives 8.8% (n = 350,000); AID 504332; also: nearly all actives have a fitted effect of over 75% in size
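Readings reflect AlphaScreen signal from monomethyl-H3K9 antibody detection. HMT at 20 nM; substrate b-H3K9 500 nM; cofactor SAM 20 uM; 2 h RT reaction; compounds tested as titrations in qHTS with 15 min preincubation.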
JMJD2A Tudor – blocks the human JMJD2A Tudor domain | Potency, µM (highest dose often 114 µM), usual class: inhibitors | AID 504339 | O75164 | AlphaScreen JMJD2A-Tudor / H3K4me3 peptide binding | actives 4.4% (n = 390,000); also: nearly all actives have a fitted effect of over 50% in size
Target sequence (O75164 whole entry, looked up, the tested form may be a part): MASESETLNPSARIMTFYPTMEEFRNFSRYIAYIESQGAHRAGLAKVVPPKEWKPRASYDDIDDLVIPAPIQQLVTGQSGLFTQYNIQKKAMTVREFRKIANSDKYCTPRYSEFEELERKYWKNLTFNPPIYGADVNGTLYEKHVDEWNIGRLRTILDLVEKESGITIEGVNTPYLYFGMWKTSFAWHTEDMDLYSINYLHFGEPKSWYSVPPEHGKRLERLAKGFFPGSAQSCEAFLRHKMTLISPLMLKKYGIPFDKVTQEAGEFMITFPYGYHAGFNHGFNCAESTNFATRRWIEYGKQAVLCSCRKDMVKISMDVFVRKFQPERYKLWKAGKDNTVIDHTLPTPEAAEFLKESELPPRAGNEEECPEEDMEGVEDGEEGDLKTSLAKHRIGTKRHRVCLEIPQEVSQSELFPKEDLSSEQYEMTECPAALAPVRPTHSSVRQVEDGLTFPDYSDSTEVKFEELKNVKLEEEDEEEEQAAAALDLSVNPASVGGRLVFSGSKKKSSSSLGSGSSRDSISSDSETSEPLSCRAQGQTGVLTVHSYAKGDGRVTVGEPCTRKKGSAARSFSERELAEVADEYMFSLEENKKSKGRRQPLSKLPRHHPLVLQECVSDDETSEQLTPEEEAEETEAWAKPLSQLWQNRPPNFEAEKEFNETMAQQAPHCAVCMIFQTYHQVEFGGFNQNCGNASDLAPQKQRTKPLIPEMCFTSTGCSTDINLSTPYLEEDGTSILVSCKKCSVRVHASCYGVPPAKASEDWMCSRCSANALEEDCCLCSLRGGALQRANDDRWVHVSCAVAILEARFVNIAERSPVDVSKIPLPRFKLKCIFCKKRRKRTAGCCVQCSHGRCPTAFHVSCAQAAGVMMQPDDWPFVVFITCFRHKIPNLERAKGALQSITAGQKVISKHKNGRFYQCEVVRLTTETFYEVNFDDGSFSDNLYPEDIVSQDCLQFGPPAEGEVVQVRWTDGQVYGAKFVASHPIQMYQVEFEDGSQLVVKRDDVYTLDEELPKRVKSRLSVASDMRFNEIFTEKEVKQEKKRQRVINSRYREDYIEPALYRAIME
Hits are given with their value; n = inactive; u = inconclusive; x = not tested or not shown; ! = not active in a repeat; [ ] = remark or other dose. Most compounds without a hit are left out; they make up all but 11% or so of the library. Calls follow the shape of the dose curve; as a rule, active = well fitted inhibition curve with a large enough effect; inconclusive = small, poorly fitted or top-dose-only effect; inactive = no such curve, though single readings can be large or run the other way.

SMILES	BAZ2B inh	L3MBTL1 inh	HP1b binding inh	G9a block	JMJD2A Tudor
CCOC(=O)c1c(C)[nH]c(C)c1S(=O)(=O)N1CCN(c2ccc(F)cc2)CC1	71µM	x	n	x	n
Cc1ccc(-n2c(Cn3c(C)nc4ccccc43)n[nH]c2=S)cc1	n	n	n	10µM	8.9µM
CC(=O)NC(c1ccco1)c1cc(Cl)c2ccccc2c1O (centres undefined)	n	n	n	n[12.7 µM]	n
O=C(CSc1ncc(-c2ccc(Cl)cc2)[nH]1)Nc1ccccc1F	n	x	n	10µM	n
Brc1cccc(-c2nn(-c3ccccc3)c3c2cnc2cc4c(cc23)OCO4)c1	x	x	n	n	n
COc1ccc(Br)cc1C1Nc2cccc3cccc(c23)N1	45µM	n[2.29 µM]	n	n[0.501 µM]	u
COc1ccc(N/N=C/c2c(C(=O)O)ccc3ccccc23)cc1	n	x	n	n[12.7 µM]	n
CCOC(=O)NNc1ccc2nonc2c1[N+](=O)[O-]	40µM	32µM	u	x	56µM
COc1ccc(S(=O)(=O)N2CCCCC2)cc1NC(=O)c1cccc(S(=O)(=O)N2CC(C)OC(C)C2)c1 (centres undefined)	x	x	n	x	n
COC(=O)c1sc2nc(-c3ccccc3)c3c(c2c1N)CCCC3	n	n	n	n	n
S=c1[nH]nc(-c2ccco2)n1/N=C/c1ccccn1	50µM	n[11.4 µM]	x	n	x
Cc1ccc2nc3sc(C(=O)N4CCOCC4)c(N)c3cc2c1	n	n	n	14µM	u
O=C(Cn1c(=O)oc2ccccc21)Nc1n[nH]c(=S)s1	n	n	u	1.26µM	3.55µM
C/C(=N\NS(=O)(=O)c1ccc(C)c([N+](=O)[O-])c1)c1cccs1	x	n	n	32µM	n
COCCNC(=O)C(c1ccc(C)o1)N(CC1CCCO1)C(=O)Cn1nnc2ccccc21 (centres undefined)	n	n	n	50.1µM	n
C=CCn1c(-c2ccncc2)n[nH]c1=S	u	n	n	x	15.8µM
Cc1cc(=O)[nH]c(SCCOc2ccc(OC(C)C)cc2)n1	n	u	n	14µM	u
CN(C)CCCNC(=O)/C(=C\C=C\c1ccccc1)NC(=O)c1ccc([N+](=O)[O-])cc1	n	n	n	n	u
COc1ccc(-c2nc(C)c(CCNS(=O)(=O)c3cc(C)c(C)cc3C)s2)cc1	n	x	n	n	n
CCCCN(C)CCCNC(=O)Cn1ncc2c3ccccc3n(Cc3cc(C)ccc3C)c2c1=O	u	x	n	n	n
COc1ccc(C2=NN(CC(=O)NCC(OC)OC)C(=O)CC2)cc1	n	x	n	n[2.33 µM]	n
COc1ccc(N(C)S(=O)(=O)c2cccc(C(=O)N3CCN(c4ccccc4)CC3)c2)cc1	n	n	n	u	n
CC(CCN1CCN(c2ccccn2)CC1)c1ccccc1 (centres undefined)	u	n	u	28µM	25µM
NC(=S)N/N=C1/CCSc2ccc3ccccc3c21	50.1µM	u	u	44.7µM	n[11.4 µM]
CCOC(=O)C1=C(C)NC2=C(C(=O)C(C(=O)OC)C(C)C2)C1c1ccc(OC)c(O)c1 (centres undefined)	n	n	n	n[0.0925 µM]	n
SMILES	BAZ2B inh	L3MBTL1 inh	HP1b binding inh	G9a block	JMJD2A Tudor
CCN(CC)C(=N)/C(C#N)=N/Nc1ccc(C)cc1	n	n	n	u	n
CC(=O)Nc1cccc(N=NN2CCCCC2)c1	n	n	n	22µM	n
Cc1c(N=C/C=C2\N(C)c3ccccc3C2(C)C)c(=O)n(-c2ccccc2)n1C	n	n	n	n	n
NC(=O)c1c(NC(=O)c2noc3c2CCCC3)sc2c1CCCC2	n	x	u	1.8µM	79µM
Cc1ccc(C)c(N2CCN(C(=O)c3cc(S(=O)(=O)N4CCCC4)c[nH]3)CC2)c1	u	x	n	n	n
COc1ccccc1-c1nnc2sc(-c3cnccn3)nn12	n	x	n	u	50µM
Cc1cc2c(cc1S(=O)(=O)CCC(=O)N1CCN(c3ccccc3)CC1)OCC(=O)N2	n	x	n	n	n
Cc1nc(NS(=O)(=O)c2ccccc2)sc1NC(=O)Nc1ccc(Cl)cc1	50.1µM	x	n	n[12.7 µM]	u
O=C(Nc1ccccc1C(=O)NCCCn1ccnc1)c1ccccc1	n	x	n	n	n
Clc1ccc(CN2CCN(/N=C/c3ccco3)CC2)cc1	u	x	u	50µM	u
CC(C)C[C@@H](CN)NC(=O)c1nc[nH]c1C(=O)N[C@@H](Cc1ccccc1)C(=O)CNC[C@H](C)NC(=O)c1nc[nH]c1C(=O)N[C@@H](C)C(=O)O	x	x	n	x	79µM
CCCn1c(-c2ccncc2)n[nH]c1=S	n	n	n	u	7.94µM
Cc1cccc(OCCCCCn2ccnc2)c1C	u	n	n	n	n
Cc1ccc(CNC(=O)CNS(=O)(=O)c2cccs2)cc1	n	x	n	n	n
CCOc1ccc(C2C3=C(CCCC3=O)Nc3ccc4ncccc4c32)cc1 (centres undefined)	n	x	n	x	n
N/C(=N/OS(=O)(=O)c1ccc([N+](=O)[O-])cc1)c1ccncc1	n	n	n	10µM	n
COc1cc(C2/C(=C(\O)c3ccc4c(c3)OCCO4)C(=O)C(=O)N2Cc2ccccc2)ccc1O (centres undefined)	50.1µM	x	n	x	n
O=C(c1ccc(Br)s1)N(Cc1cccnc1)c1nc2ccc(F)cc2s1	n	x	n	u	n
O=C(NCCCn1ccnc1)C(=O)NCC(c1ccco1)N1CCN(c2ccccc2)CC1 (centres undefined)	56µM	n	n	n	n[11.4 µM]
C(=N\N1CCN(c2ccccn2)CC1)/c1cccc2ccccc12	35µM	n	u	40µM	40µM
Cn1ccnc1SCC(=O)Nc1cc(Cl)ccc1Cl	u	x	n	u	n
c1ccc2c(c1)nc(N1CCOCC1)c1ccccc12	n	n	n	n	n
Cc1ccc(SCc2cn3c(C)csc3n2)cc1	56µM	x	n	u	n
O=c1cc(-c2cccc(-c3ccc(C(F)(F)F)cc3)c2)c2cc3c(cc2o1)OCO3	x	x	x	n	x
O=C(C(=O)N1CCCCC1)c1cn(CC(=O)N2CCCCCC2)c2ccccc12	n	x	n	n	n
COc1ccc(Nc2cc(C(=O)NCc3ccccc3)c3ccccc3n2)c(OC)c1	x	x	n	n	u
